# Results published in the supplement of paper PMC9694430.
# Columns and labels:
# Assay in all cases: thermal shift delta Tm vs DMSO control; higher = stronger stabilization (binding)
# Conditions in all cases: 12.5 µM; protein concentration 2 µM
# [1] = tested on: LOC_OS02G45750-cb003
# Procedure, shortened: (§1)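 Purified, E. coli-expressed rice kinase domain constructs were tested by differential scanning fluorimetry in 96-well plates: 19.5 μl of 2 μM kinase in 100 mM potassium phosphate pH 7.5, 150 mM NaCl, 10% glycerol, 5 × SYPRO Orange, plus compound in DMSO. Fluorescence was read from 25°C to 95°C at 0.05°C/s. Melting temperatures came from Boltzmann fits, and the shift is the triplicate mean relative to protein with DMSO alone.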
# [2] = tested on: LOC_OS02G54510-cb004
# Procedure, shortened: as §1
# [3] = tested on: LOC_OS03G04050-cb001
# Procedure, shortened: as §1
# [4] = tested on: LOC_OS03G12390-cb001
# Procedure, shortened: as §1
# [5] = tested on: LOC_OS03G27990-cb004
# Procedure, shortened: as §1
# [6] = tested on: LOC_OS03G50450-cb001
# Procedure, shortened: as §1
# [7] = tested on: LOC_OS03G50810-cb003
# Procedure, shortened: as §1
# [8] = tested on: LOC_OS04G35114-cb001
# Procedure, shortened: as §1
# [9] = tested on: T1, LOC_OS04G38480-cb003
# T1 sequence (whole entry): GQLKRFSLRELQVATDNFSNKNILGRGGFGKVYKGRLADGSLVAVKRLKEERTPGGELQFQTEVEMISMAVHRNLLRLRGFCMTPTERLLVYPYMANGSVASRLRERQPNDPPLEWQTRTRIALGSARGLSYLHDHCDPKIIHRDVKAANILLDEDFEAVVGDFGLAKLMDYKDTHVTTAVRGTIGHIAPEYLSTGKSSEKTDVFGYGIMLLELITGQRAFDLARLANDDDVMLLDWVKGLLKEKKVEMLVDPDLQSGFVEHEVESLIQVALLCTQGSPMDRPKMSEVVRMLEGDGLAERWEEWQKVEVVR
# Procedure, shortened: as §1
# [10] = tested on: T2, LOC_OS04G41100-cb001
# T2 sequence (whole entry): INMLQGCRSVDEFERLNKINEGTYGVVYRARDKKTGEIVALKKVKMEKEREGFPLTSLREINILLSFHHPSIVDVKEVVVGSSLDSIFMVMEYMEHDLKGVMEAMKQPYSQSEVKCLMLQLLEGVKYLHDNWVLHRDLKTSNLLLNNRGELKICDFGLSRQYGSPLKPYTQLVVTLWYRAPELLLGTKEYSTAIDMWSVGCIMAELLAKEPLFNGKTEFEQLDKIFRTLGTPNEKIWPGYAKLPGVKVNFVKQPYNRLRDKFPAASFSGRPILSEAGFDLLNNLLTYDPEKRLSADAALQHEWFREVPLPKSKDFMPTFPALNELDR
# Procedure, shortened: as §1
SMILES,thermal shift delta Tm [1] [°C],thermal shift delta Tm [2] [°C],thermal shift delta Tm [3] [°C],thermal shift delta Tm [4] [°C],thermal shift delta Tm [5] [°C],thermal shift delta Tm [6] [°C],thermal shift delta Tm [7] [°C],thermal shift delta Tm [8] [°C],thermal shift delta Tm [9] [°C],thermal shift delta Tm [10] [°C]
NC(=O)c1ncn([C@@H]2O[C@H](CO)[C@@H](O)[C@H]2O)c1N [AICAR (Acadesine)],0.81,0.42,0.68,0.15,0.5,0.66,0.55,0.59,0.31,0.46
O=C1Nc2ccc(CN3C(=O)CSC3=O)cc2/C1=C/c1cc(CN2CCOCC2)c[nH]1,2.91,0.28,0.58,4.37,0.63,0.68,2,3.48,3.05,0.46
Cn1cc(-c2ccc3ncc(Cc4ccc5ncccc5c4)n3n2)cn1,0.5,0.06,0.32,-0.22,0.07,0.05,0.44,2.6,1.45,0.07
CCN(CC)CCNC(=O)c1c(C)[nH]c(/C=C2\C(=O)Nc3ccc(-c4csc(-c5ccccc5)n4)cc32)c1C [Amcasertib (BBI503)],0,0.74,0.42,0.16,0.77,1.61,7.41,15,1.78,0.78
O=c1cc(N2CCOCC2)oc2c(-c3ccccc3)cccc12,0.29,0,0.47,0.68,-0.02,0.21,0.41,0.16,0.52,0.8
O=S(=O)(NCCNC/C=C/c1ccc(Br)cc1)c1cccc2cnccc12,0.56,0.32,0.25,0.22,0.02,0.46,0.01,0.54,0.79,0.63
CC(C)c1c2cc(-c3ccnc(NC4CCC(NC5CCOCC5)CC4)n3)ccc2nn1C (stereo not given),1.08,0.06,0.41,0.78,0.18,0.03,1.01,2.72,0.69,6.52
CN1CCN(c2ccc(OC(F)(F)F)c(Nc3ncc4c(n3)-c3c(c(C(N)=O)nn3CCO)CC4)c2)CC1,0.67,-0.01,0.33,1.65,-0.02,-0.04,0.54,1.58,-0.15,0.74
Cc1nc2ccc(-n3ncc(C(=O)c4cc5ccccc5[nH]4)c3N)cc2[nH]1,2.94,4.14,0.05,1.25,0.29,-0.16,0.75,3.8,0.93,-0.16
CCNc1nc(Nc2cc(F)c(C(=O)N3CCOCC3)cc2OC)ncc1C(F)(F)F,1.06,0.23,0.41,0.25,0.28,0.95,0.82,1.17,1.15,0.43
Cc1ccc(Nc2nccc(N(C)c3ccc4c(C)n(C)nc4c3)n2)cc1S(N)(=O)=O [Pazopanib],3.24,0.61,0.35,0.19,0.23,0.21,0.98,4.53,1.63,3.44
CONC(=O)c1ccccc1Nc1cc(Nc2cc(C)nn2C(C)C)ncc1Cl,1.44,0.08,0.47,1.86,0.55,0.47,1.12,0.79,2.41,0.42
CC(C)(CO)n1cc(C(=O)c2cncc(NC(=O)Cc3ccc(Cl)cn3)c2)c2cnc(N)nc21,1.08,0.19,0.46,0.3,0.39,0.47,0.51,0.51,1.37,0.41
CC1(C)OCCn2c1nc1c(N3CCOCC3)nc(-c3cnc(N)nc3)nc12,-0.63,0.42,0.09,-0.14,0.19,0.18,0.33,0.39,0.75,-0.13
Oc1cc(CNC(=S)/C=C/c2cc(O)c(O)c(Br)c2)cc(O)c1O,0.11,-0.88,0.71,0.57,0.49,0.42,0.39,-1.08,0,-0.03
Cc1cc(Nc2cc(N3CCN(C)CC3)nc(/C=C/c3ccccc3)n2)n[nH]1 [ENMD-2076 L-(+)-Tartaric acid],4.88,2.59,0.44,4.22,2.61,8.63,7.35,6.49,2.07,1.89
CC1(C)OC(=O)C=C[C@]2(C)[C@H]3CC[C@@]4(C)[C@H](c5ccoc5)OC(=O)[C@H]5O[C@]54[C@]3(C)C(=O)C[C@@H]12 [Obacunone],0.46,-0.19,0.48,0.2,0.14,0.72,0.54,-0.27,1.66,0.27
